# Assay results reported in PubChem BioAssay (NCI).
# This is part of a sample that, as a whole, favours compounds with a hit. Of some 83,000 tested, about 20% had one in any assay.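 Results are percent growth after 48 hours of single-concentration exposure. 100 means growth as in untreated cells, lower positive values show inhibition; negative values down to -100 show cell death.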 A number with no mark means an inactive call. Active and inactive are the calls of the source. How the source made its calls: active means growth percent below 10; inactive means the rest.
# Key:
# Test in all cases: NCI-60 one-dose screen, 48 h (100 = growth as untreated, 0 = no growth, -100 = all killed)
# Settings in all cases: 10 µM unless noted
# DU-145 prostate = system: DU-145 prostate
# K-562 leukemia = system: K-562 leukemia
# MALME-3M melanoma = system: MALME-3M melanoma
# MDA-MB-231 breast = system: MDA-MB-231 breast
# RXF 393 renal = system: RXF 393 renal
# SF-268 CNS = system: SF-268 CNS
# SF-295 CNS = system: SF-295 CNS
# SF-539 CNS = system: SF-539 CNS
# UACC-257 melanoma = system: UACC-257 melanoma
# M14 melanoma = system: M14 melanoma
# HCT-15 colon = system: HCT-15 colon
# HT29 colon = system: HT29 colon
# SNB-75 CNS = system: SNB-75 CNS
# SNB-19 CNS = system: SNB-19 CNS
# U251 CNS = system: U251 CNS
# SK-MEL-5 melanoma = system: SK-MEL-5 melanoma
# UACC-62 melanoma = system: UACC-62 melanoma
# LOX IMVI melanoma = system: LOX IMVI melanoma
# SK-MEL-28 melanoma = system: SK-MEL-28 melanoma
# PC-3 prostate = system: PC-3 prostate
SMILES,growth (DU-145 prostate),growth (K-562 leukemia),growth (MALME-3M melanoma),growth (MDA-MB-231 breast),growth (RXF 393 renal),growth (SF-268 CNS),growth (SF-295 CNS),growth (SF-539 CNS),growth (UACC-257 melanoma),growth (M14 melanoma),growth (HCT-15 colon),growth (HT29 colon),growth (SNB-75 CNS),growth (SNB-19 CNS),growth (U251 CNS),growth (SK-MEL-5 melanoma),growth (UACC-62 melanoma),growth (LOX IMVI melanoma),growth (SK-MEL-28 melanoma),growth (PC-3 prostate) [%]
C=C(C)[C@@H]1CC[C@]2(C(=O)OC)CC[C@]3(C)[C@H](CC[C@@H]4[C@@]5(C)CC/C(=N\OCCC(=NCCC#N)NOCCC#N)C(C)(C)[C@@H]5CC[C@]43C)[C@@H]12,27.5% [100 µM],5.42% [100 µM] (active),25.3% [100 µM],5.09% [100 µM] (active),-43.1% [100 µM] (active),29.1% [100 µM],36.6% [100 µM],-2.29% [100 µM] (active),8.82% [100 µM] (active),26.6% [100 µM],34.3% [100 µM],3.88% [100 µM] (active),18.4% [100 µM],28.9% [100 µM],-39.7% [100 µM] (active),-84.7% [100 µM] (active),-25.8% [100 µM] (active),14.6% [100 µM],29.2% [100 µM],–
COc1ncnc2c(-c3ccccc3)cn(COCc3ccccc3)c12,86.6%,29.5%,51.9%,56.9%,70.3%,74.4%,52.6%,84.1%,40%,44.1%,42.6%,47.8%,99.8%,78%,60.1%,5.61% (active),40.4%,56%,77.9%,–
Nc1nc(Cl)c2ncn(Cc3cc4c(cc3I)OCO4)c2n1,52.8%,15.9%,63.7%,40.9%,66.3%,62.1%,42.5%,46.5%,81.4%,76%,25.1%,9.61% (active),73.5%,61.9%,53.5%,72%,45.7%,11.8%,87.7%,–
Cn1cc(-c2noc(C(=O)c3cn(C)c4ncccc34)n2)c2ccccc21,87.4%,76.1%,72.5%,70.3%,88.5%,99.3%,101%,90.2%,103%,98.7%,65.2%,102%,60.4%,93.1%,89.2%,87.9%,91.8%,94.8%,100%,–
CC1=CC[C@@H]2C(C)(C)[C@@H](O)CC[C@@]2(C)[C@@H]1COc1ccc2ccc(=O)oc2c1,68.9%,36%,72.3%,78.7%,65%,66.1%,46.5%,85.6%,102%,–,29.4%,70.5%,62.1%,81.2%,67.9%,28.7%,22.9%,52.2%,91.4%,30.6
CC(=O)O.CC(=O)O.O.[Fe],105%,139%,91.5%,99.2%,110%,95.1%,127%,103%,103%,106%,111%,98.7%,114%,98.2%,107%,107%,93.7%,100%,112%,–
Nc1cc(NN=C(c2ccc(O)cc2)c2ccc(O)cc2)c([N+](=O)[O-])cc1[N+](=O)[O-],91.3%,78.4%,105%,54.4%,-69.9% (active),81.8%,75.8%,-55.3% (active),-60.6% (active),-52.9% (active),4.01% (active),98.4%,78.2%,-22.6% (active),4.49% (active),-85.4% (active),42.3%,-32.5% (active),80.8%,–
CCN(CC)CCSC(=O)C(O)(c1ccccc1)C1CCCC1 (centres undefined),95.6%,96.4%,116%,97.9%,82.1%,91.3%,113%,110%,83.2%,128%,98.6%,114%,95.2%,111%,108%,117%,86.9%,90.3%,87%,–
Cc1nc(Cl)cc(N(c2cc(Cl)nc(C)n2)c2ncc(C(=O)Nc3c(C)cccc3Cl)s2)n1,76.5%,6.72% (active),62.5%,24%,3.03% (active),47%,50.4%,38.9%,79.6%,79.6%,59.4%,20.4%,-30.3% (active),72.9%,54.6%,46.2%,53.3%,14.2%,78%,–
COc1cc(Cl)cc(-c2nn(C(=O)NS(=O)(=O)c3ccccc3)cc2-c2ccncc2)c1,82.5%,86.3%,96.4%,62.6%,79.2%,81.1%,97.9%,48.2%,110%,86.4%,111%,41.1%,3.59% (active),105%,81.5%,93.3%,82.7%,59.1%,98.7%,–
O=C(NCCCNC(=O)OCc1ccc2cccc(O)c2n1)OCc1ccc2cccc(O)c2n1,28.7%,14.1%,72.3%,70%,0.757% (active),54%,38.7%,35.1%,53.9%,38.9%,1.71% (active),17%,28.4%,54.6%,39.8%,61.5%,39.6%,-73.2% (active),64.3%,–
Cn1cc(-c2nnc(-c3cn(C)c4ncccc34)o2)c2ccccc21,60%,10.3%,19.3%,38.5%,10%,51.1%,13.1%,27.7%,73.6%,35.5%,17.9%,12.1%,-18.3% (active),42.3%,30.1%,0.903% (active),27.7%,48.6%,55.9%,–
COC(=O)c1cc2c(=O)[nH]cc3c2c(n1)CCC3,116%,99.3%,99.3%,106%,100%,100%,112%,97.3%,102%,104%,113%,105%,104%,96.2%,103%,104%,107%,104%,105%,–
COc1ccc(-c2cc(-c3ccc(Cl)cc3)nc(NCCCCNc3ccnc4cc(Cl)ccc34)n2)cc1,98.8%,0.414% (active),-18% (active),73.4%,26.5%,86.5%,83.8%,64.8%,3.17% (active),34.6%,0.532% (active),4.81% (active),99.5%,95.5%,70.9%,26.8%,84.8%,-78.3% (active),-7.9% (active),–
Cc1ccc(NC(=O)N[C@@H](Cc2cc(F)cc(F)c2)C(=O)N[C@@H]2C(=O)N3CCC[C@H]3C(=O)N3CCOC[C@H]3C(=O)N[C@@H](C)C(=O)N3C[C@H](C)C[C@H]3C(=O)O[C@H]2C)cc1,31.2%,17.2%,33.6%,9.97% (active),36.9%,28.5%,12.7%,47.6%,20.9%,26.9%,32.9%,32.4%,16.9%,21.5%,27.1%,10.6%,26.3%,38.3%,42.3%,–
c1ccc(-c2nnc(-c3c[nH]c4ncccc34)s2)cc1,87.4%,83.9%,88%,86.8%,94.5%,86.2%,96.8%,96.9%,109%,97.8%,83.4%,106%,59.6%,91.7%,93.2%,91.6%,81.2%,97%,99.6%,–
